Test results published in PubChem BioAssay (NCI).
The panel holds about 79,000 compounds, 15% with a hit somewhere; the sample as a whole holds those more often. A number with no mark means an inactive call. The source made the active and inactive calls. Cut-off read from the data, not from the text of the source: active = growth inhibition above about 70%; inactive = the rest.

Assay: NCI Yeast Anticancer Drug Screen. Data for the sgs1 mgt1 strain (AID 161);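 note: 0% = growth of cultures given vehicle only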
Details: S. cerevisiae sgs1 mgt1 strain, at 5.0 µM (retest, dose inferred, filed as 0.5), active compounds read high
Summary of the method: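 Genetically altered yeast, compound exposure, growth inhibition relative to vehicle.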

Compound | growth inhibition
C[n+]1c(/C=C/c2ccc(N3CCCC3)cc2)sc2ccccc21 | 95% (active)
COc1ccc(-c2c(C#N)c(S)n(NS(=O)(=O)c3ccc(C)cc3)c(=O)c2C#N)cc1 | 34%
N#Cc1c(-c2ccc(Cl)c(Cl)c2)c(-c2ccc(Cl)c(Cl)c2)nn(CCO)c1=O | 50%
NCc1ccc(O)c(O)c1O | 8%
C[CH2][Sn]([CH2]C)([O]C(=O)c1cc(OC)c(OC)c(OC)c1)[O][Sn]([CH2]C)([CH2]C)[O]C(=O)c1cc(OC)c(OC)c(OC)c1 | 31%
C=CCNCCC1CCCCCC1 | 7%
Cc1ccc(/C=C/C(=O)/C=C/c2ccc(C)o2)o1 | 49%
CCCC(=O)c1cc(O)c(O)c(CN(C)Cc2cc(Cl)cc(C)c2O)c1O | -11%
COC(=O)/C(C#N)=C/c1cc(OC)c(O)cc1Br | 44%
O=C(/C=C/c1ccccc1)CCN1CCOCC1 | 22%
c1cc2c(c3c1CN(C1CCCCC1)CO3)OCN(C1CCCCC1)C2 | 6%
CSc1nc2ccccc2s1 | -1%
CC1(C)CC(=O)C(CSC(=O)c2ccccc2)=C(O)C1 | -4%

Same assay, conditions: S. cerevisiae sgs1 mgt1 strain, at 50.0 µM (retest, dose inferred, filed as 5.0), active compounds read high

Compound | growth inhibition
CCOc1ccccc1/C=C1\NC(=O)N(/C=C2\C(=O)Oc3ccccc3C2=O)C1=O | 85% (active)
CC(NNC(=S)N1CCCC1)c1ccc2ccccc2n1 (stereo not given) | 96% (active)
N#Cc1c(-c2ccc(Cl)cc2)c(C#N)c(=O)n(NS(=O)(=O)c2ccccc2)c1S | 93% (active)
CC(C)/C=C1\CCOC1=O | 5%
c1ccc(Nc2nnc3nc(-c4ccccc4)c(-c4ccccc4)nn23)cc1 | 91% (active)
O=C(NC(c1ccccc1)N1CCOCC1)c1ccccc1 (stereo not given) | -3%
N[C@@H]1CCCC[C@@H]1N.O=C([O-])CN(CP(=O)([O-])[O-])CP(=O)([O-])[O-].[Pt+2] | 88% (active)
C/C=C\C(/C=C/C)(C(=O)OCCN(C)C)C(/C=C\C)(/C=C/C)C(=O)OCCN(C)C (stereo not given) | 96% (active)
COc1ccc(CCNC(=S)/N=C\C(C(=O)c2ccccc2)=C(\O)c2ccccc2)cc1OC | 75% (active)
Cc1ccccc1C1SCc2nc3ccccc3n21 (stereo not given) | 1%
O=C(Nc1ccc(Cl)cc1)Nc1nnc(/C=C/c2ccc(Cl)c(Cl)c2)o1 | 0%
Cc1c(CCCl)c(N=[N+]=[N-])n2c(nc3ccccc32)c1C#N | 51%
O=C(OCCCC(C(=O)c1ccccc1)=P(c1ccccc1)(c1ccccc1)c1ccccc1)c1ccccc1 | 99% (active)
O=C(c1ccccc1)c1ccc(Cl)cc1 | 4%
O=C1C(C(O)(C(F)(F)Cl)C(F)(F)Cl)CCCC1C(O)(C(F)(F)Cl)C(F)(F)Cl (stereo not given) | 99% (active)
CCN(CC)C(=S)N=Nc1c(O)[nH]c2ccccc12 | 99% (active)

Compound | growth inhibition
c1csc(-c2nnc(C34CC5CC(CC(C5)C3)C4)o2)c1 | 97% (active)
C/C(O)=C(/C=N/C(=S)Nc1ccc(S(N)(=O)=O)cc1)C(=O)Nc1ccccc1C | -2%
CC(C)(Oc1ccc(-c2cccc3ccccc23)cc1)C(=O)O | 49%
CCc1scc(C)[n+]1CC(=O)c1cccc([N+](=O)[O-])c1 | 2%
O=C1CCC(C(c2ccccc2)(c2ccccc2)c2ccccc2)CC1=O (stereo not given) | 99% (active)
Clc1ccc(C2SCc3nc4ccccc4n32)cc1Cl (stereo not given) | 96% (active)
OC(CBr)c1c(Br)ccc2ccccc12 (stereo not given) | 77% (active)
O=C1OC(c2cccc(Cl)c2)Sc2ccccc21 (stereo not given) | 56%
c1ccc(N2CCN(c3ccccc3)C2Cc2c[nH]c3ccccc23)cc1 | 98% (active)
CC(=O)c1sc(Nc2ccc(Cl)c(Cl)c2)nc1C | 22%
Cc1ncn(-c2ccccc2O)c1C | -14%
C[n+]1c(/C=C/c2ccc(N3CCCC3)cc2)sc2ccccc21 | 99% (active)
COc1ccc(-c2c(C#N)c(S)n(NS(=O)(=O)c3ccc(C)cc3)c(=O)c2C#N)cc1 | 97% (active)
N#Cc1c(-c2ccc(Cl)c(Cl)c2)c(-c2ccc(Cl)c(Cl)c2)nn(CCO)c1=O | 97% (active)
NCc1ccc(O)c(O)c1O | 61%
C[CH2][Sn]([CH2]C)([O]C(=O)c1cc(OC)c(OC)c(OC)c1)[O][Sn]([CH2]C)([CH2]C)[O]C(=O)c1cc(OC)c(OC)c(OC)c1 | 85% (active)
